# Compound activity from PubChem BioAssay.
# D2 ag-1: human D2 receptor agonism in beta-arrestin assay. P14416. DiscoveRx PathHunter D2 beta-arrestin, luminescence, 90 min; 100% = 57 uM dopamine signal. activation, % (test concentration not listed). 360,000 tested, 0.084% active; in the data active = activation above about 40%; inconclusive = between about 15% and that limit
# Target sequence (P14416 whole entry, looked up): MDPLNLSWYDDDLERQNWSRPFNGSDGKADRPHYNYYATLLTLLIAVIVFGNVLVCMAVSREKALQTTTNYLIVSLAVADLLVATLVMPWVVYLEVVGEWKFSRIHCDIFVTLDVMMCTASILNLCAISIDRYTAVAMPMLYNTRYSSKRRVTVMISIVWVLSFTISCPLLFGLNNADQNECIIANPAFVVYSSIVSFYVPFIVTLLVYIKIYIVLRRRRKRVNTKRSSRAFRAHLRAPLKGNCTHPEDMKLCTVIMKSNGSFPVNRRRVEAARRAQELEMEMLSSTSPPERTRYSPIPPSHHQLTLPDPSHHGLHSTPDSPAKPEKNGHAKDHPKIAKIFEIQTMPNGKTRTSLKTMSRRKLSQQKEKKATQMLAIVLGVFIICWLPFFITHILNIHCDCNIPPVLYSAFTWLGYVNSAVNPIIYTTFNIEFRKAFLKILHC
#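 DiscoveRx PathHunter D2 beta-arrestin cells (2,100/well) attached overnight, then compound-stimulated 90 min at 37 C in HBSS/10 mM HEPES/0.1% Tween-20 buffer; beta-galactosidase complementation read by luminescence after 1 h at ambient temperature. Dopamine 57 uM final (EC100) as control.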
# D2 PAM-1: positive allosteric modulators of human D2 dopamine receptor | 360,000 tested, 0.23% active | DiscoveRx D2 beta-arrestin cells, luminescence, 90 min; 100% = 57 uM dopamine signal | P14416 | potentiation, % (no concentration beside the values); in the data active = potentiation above about 50%; inconclusive = mostly about 30% to 49%
#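 PathHunter D2 cells, attached overnight at 37 deg C, received compound in DMSO plus dopamine at EC20 (50 nM final) for 90 min at 37 deg C. Beta-arrestin recruitment was read as luminescence after 1 h with detection reagent at ambient temperature.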
# D2 ag-2: agonists of human D2 dopamine receptor. HEK293 T-REx D2 cells, calcium flux agonist mode. activation, % at 2 µM. 340,000 tested, 0.53% active. AID 485358;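 active = activation over 3 SD above normal in the single-dose calcium agonist read, cut at about 30% in these data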; also: 0% is about no effect
#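 In this primary screen, compounds producing a positive calcium signal within 180 s of addition to tetracycline-induced, force-coupled HEK293 Trex D2 cells are flagged; cells are dye-loaded with a no-wash calcium kit beforehand.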
# D2 PAM-2: positively modulates the human D2 dopamine receptor allosterically; P14416; HEK293 T-REx D2, calcium flux, EC20 dopamine potentiation; potentiation, % at 10 µM; 340,000 tested, 0.34% active; AID 485347;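 active = potentiation over 3 SD above the plate norm, cut at about 30% in these data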; also: 0% is about no effect
#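 Tetracycline-induced Hek293 Trex D2 cells, force-coupled to calcium, loaded with no-wash calcium dye. Compound added with 180 s kinetic read for agonism, then EC20 dopamine and a further 180 s read for potentiation.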
# D2 antag: antagonists of human D2 dopamine receptor. 340,000 tested, 2% active. inhibition, % at 10 µM. AID 485344. HEK293 TREx D2 cells, calcium flux, dopamine EC80. P14416; in the data active = inhibition above about 30%; inactive = below that, where a call was filed; also: 0% is about no effect
#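 Antagonism is scored as inhibition of an EC80 dopamine-evoked calcium signal in a force-coupled, tetracycline-inducible HEK293 T-REx D2 line, with compound present 180 s before agonist.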
# D3 arrestin ag: D3 receptor agonism confirmed, beta-arrestin readout. Potency, µM (titrated, usually from 76.9 µM), for inactives: at the highest dose activation, actives largely listed as activators. shares compounds with D2 ag-2. 2,300 tested, 4% active. DiscoveRx D3 beta-arrestin cells, luminescence, 90 min;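 also: potency is read from the fitted curve at half-maximal effect; 100% = dopamine control response; nearly all actives have a fitted effect of over 70% in size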
# D2 ag-3: activates human D2 dopamine receptor in D3 counterscreen. 2,300 tested, 5.9% active. AID 720507. DiscoveRx PathHunter D2 beta-arrestin, luminescence, 90 min; response scale: percent relative to full dopamine signal. shares compounds with D2 ag-2. Potency, µM (doses to about 76.9 µM), inactives show at the top dose activation, most hits filed as activators; also: potency is read from the fitted curve at half-maximal effect; % of control where 0% means no effect; nearly all actives have a fitted effect of over 70% in size
# Active calls of the source: *; ? = inconclusive; . = no result given. Shown are actives, neighbours in structure and some others; about 2.4% of the full set was active somewhere. Unless noted, calls follow the shape of the dose curve; as a rule, active = well fitted activation curve with a large enough effect; inconclusive = small, poorly fitted or top-dose-only effect; inactive = flat fitted curve, though single readings scatter.
SMILES,D2 ag-1,D2 PAM-1,D2 ag-2,D2 PAM-2,D2 antag,D3 arrestin ag,D2 ag-3
COc1ccc(-c2nc(CN3CCN(C(=O)c4ccco4)CC3)c(C)o2)c(OC)c1C,46*,?,102*,-24,92*,?,?
C/C(=N\NC(=O)c1ccc(-c2ccccc2)cc1)C1C(=O)c2ccccc2C1=O,4,1,32*,-14,84*,2%,-1%
CC(=O)c1c(C)[nH]c(C(=O)CSc2nnc(-c3ccco3)o2)c1C,3,-3,0,8,-10,.,.
Cc1ccccc1C(=O)NNC(=O)c1cc(S(=O)(=O)N2CCOCC2)ccc1C,-2,-4,1,-2,17,-5%,-2%
Cc1cc(-c2n[nH]c(=S)n2/N=C/c2sccc2C)n[nH]1,-2,-2,66*,-26,-15,-16%,-12%
O=C(Cn1nc(-c2ccccc2)c2cnc3ccccc3c21)Nc1ccccc1,.,.,0,-6,.,.,.
Cc1ccc(NC(=O)CN2CCc3ccccc3C2)cc1S(=O)(=O)N(C)C,8,-9,47*,-22,18,30%,29%
O=c1ccn(CCc2c[nH]c3ccccc23)c2c1CCCC2,2,3,43*,-19,19,-5%,-1%
O=C(C1CCCCC1)N(Cc1cccnc1)c1nc2c(F)cccc2s1,.,.,.,9,.,.,.
COc1ccccc1NC(=O)c1cc2cc3ccc(OC)c(Cl)c3nc2s1,.,.,-1,0,.,.,.
COC(=O)c1ccccc1S(=O)(=O)N1CCC(NC(=O)c2ccccc2)CC1,-3,-5,0,3,-13,.,.
CCOC(=O)c1ccc(NC(=O)Cn2nc(SC)c(S(=O)(=O)c3ccc(Cl)cc3)c2N)cc1,.,.,5,-4,.,.,.
COCc1ccc(-c2c(-c3ccccc3OC)sc3cc4c(cc23)OCO4)cc1,-2,-6,0,8,40*,1%,-3%
COc1ccc(-n2nnnc2C2CCN(S(=O)(=O)c3ccc(NC(C)=O)cc3)CC2)cc1,.,.,2,-4,.,.,.
O=C(c1nc2nc(-c3cccs3)cc(C(F)(F)F)n2n1)N1CCN(Cc2ccccc2)CC1,-1,19,65*,-11,5,-7%,1%
CN1CCc2c(sc(NC(=O)c3ccc(C(=O)c4ccccc4)cc3)c2C(N)=O)C1,-1,-5,69*,-13,37*,-9%,-1%
Cc1ccc(S(=O)(=O)Nc2ccc(N3CCN(C)CC3)nc2)cc1,-7,-21,-1,-14,4,.,.
COc1ccc(NC(=O)C(NC(=O)C2CCC(C)CC2)C(C)C)cc1 (centres undefined),.,.,0,2,.,.,.
CCOc1ccc(CCNC(=O)C2CCN(C(=O)c3cc4sccc4n3CC)CC2)cc1OCC,.,.,1,4,.,.,.
O=C1OC(C(=O)Nc2cc(C(F)(F)F)ccc2Cl)Cc2ccccc21 (centres undefined),.,.,0,-14,.,.,.
OC(CN1CCN(c2ccccc2)CC1)c1c[nH]c2ccccc12 (centres undefined),-1,-11,30,-24,54*,6%,8%
C=CCn1c(SCC(=O)c2ccc(O)c(O)c2)nnc1-c1cccc(OC)c1,1,-4,41*,-45,2,5%,9%
Cc1ccc2scc(N3CCc4ccccc4C3)c(=O)c2c1,.,.,0,-21,.,.,.
Cc1occc1C(=O)N1CCN(S(=O)(=O)c2ccccc2)CC1,2,1,0,-3,-24,.,.
Cn1nc(C(F)(F)F)c(C#N)c1N1CCN(c2ccccn2)CC1,0,-3,11,-1,-33,12%,17%
SMILES,D2 ag-1,D2 PAM-1,D2 ag-2,D2 PAM-2,D2 antag,D3 arrestin ag,D2 ag-3
COc1cccc(S(=O)(=O)NCc2ccc(C(=O)N3CCN(c4ccccc4OC)CC3)cc2)c1,.,.,.,-24,.,-1%,7%
CN(CCNC(=O)C1CCN(S(=O)(=O)N2CCOCC2)CC1)CCc1ccccc1,3,-26,55*,-18,28,7%,5%
CCCCn1cc(S(=O)(=O)c2ccc(C)c(C)c2)c(=O)c2cc(F)c(N(CC)CC)cc21,.,.,-1,-4,.,.,.
COc1ccc(-c2cc(C(F)(F)F)nc(SCCC(=O)Nc3cccc(O)c3)n2)cc1,.,.,-1,4,.,.,.
Cc1cnc(C(=O)Nc2ccc(S(=O)(=O)NCC(C)C)cc2)cn1,-2,-9,15,-8,36*,7%,-3%
CCOC(=O)C1CCCN(C(=O)Cn2nc(C)n3c(cc4c(OC)cccc43)c2=O)C1 (centres undefined),?,8,19,-1,5,?,27%
O=[N+]([O-])c1cc(Br)c2nsnc2c1N1CCOCC1,0,-4,26,4,23,-2%,1%
Cc1sc2c(c1C)c(=O)n(-c1ccc(Cl)cc1)c(=O)n2Cc1cc(=O)n2cc(Br)ccc2n1,.,.,-1,3,.,.,.
COc1cc(C)c(NC(=O)C(=S)NCCc2ccccc2)cc1C,1,1,5,9,-11,10%,24%
CC(C)(C)C1CCc2c(sc(NC(=O)c3noc4c3CCCC4)c2C#N)C1 (centres undefined),.,.,0,-2,.,.,.
O=C(CNCc1ccco1)Nc1ccc(Oc2ccccc2)cc1,0,-12,-1,2,-7,.,.
OC(c1cc(-c2ccc(C(F)(F)F)cc2)nc(C(F)(F)F)c1)C1CCCCN1 (centres undefined),?,-43,10,-3,-6,?,?
CC(NC(=O)CCC(=O)N1CCCCCC1)c1ccccc1 (centres undefined),0,3,44*,-23,10,-1%,-2%
Cc1cccc(Cn2cccc2CNS(=O)(=O)c2ccc(C)c(C)c2)c1,.,.,2,-4,.,.,.
Cc1ccc(C(=O)OC(C)C(=O)NC(C)CCc2ccccc2)o1 (centres undefined),-2,-1,0,11,-35,-6%,-1%
COc1ccc(-c2nc3sc(CCNC(=O)c4cccc(C(F)(F)F)c4)c(C)n3n2)cc1,.,.,0,-4,.,.,.
CC(Sc1nc2ccccc2[nH]1)C(=O)Nc1ccc2c(c1)OCCO2 (centres undefined),-2,-16,1,-8,66*,-12%,-5%
CC#CCC(CC#CC)c1nc2ccccc2c(=O)n1N,-5,-3,-1,-8,-15,-11%,-4%
CC(=O)Nc1cccc(C(=O)NCc2ccc3c(c2)CCN3C(=O)c2ccc(F)cc2)c1,.,.,0,-13,.,.,.
CN=c1scc(C)n1/N=C/c1ccc(O)c(O)c1O,52*,93*,40*,-9,-11,40µM*,7%
